Bioassay records as filed in PubChem BioAssay.
FBPA coupling cs – counter-screen for Giardia aldolase inhibitors: coupling enzyme system; coupling enzyme system counterscreen, AmpLite Red fluorescence; activity change, negative = inhibition, % at 58.2 µM, hits read low; 0.67% of 290,000 active; AID 2472; in the data active = activity change below about -30%
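Fluorescence at 525 nm excitation and 598 nm emission measured inhibition of the coupled detection system without aldolase. Compounds (at 57.5 uM final) were preincubated 10 min at room temperature with coupling enzyme reagent before a 20 min substrate/AmpLite Red step.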
Tau ThT inhib – blocks human tau fibril formation measured by thioflavin T; P10636; Potency, µM (titrated, usually from 57.4 µM), for inactives: at the top dose activity, negative = inhibition, actives largely listed as inhibitors; recombinant tau K18 P301L, heparin-induced fibrillization, ThT fluorescence; 2.1% of 270,000 active; note: potency is the fitted concentration of half-maximal effect; nearly all actives have a fitted effect of over 55% in size
Target sequence (P10636 561-689 P618L limits assumed): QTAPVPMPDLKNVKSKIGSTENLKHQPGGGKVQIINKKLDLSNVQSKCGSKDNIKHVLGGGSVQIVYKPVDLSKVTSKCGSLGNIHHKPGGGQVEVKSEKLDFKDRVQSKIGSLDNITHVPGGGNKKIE
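Fibril formation assay: tau K18 P301L at 15 uM with trace Alexa 594 label, heparin inducer 20 uM, pH 7 sodium acetate buffer, 37 C for 6 hr; endpoint ThT signal.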
Sfp PPTase inh – inhibitors of Bacillus subtilis Sfp phosphopantetheinyl transferase. Q9F4F7. Biochemical Sfp PPTase activity, qHTS. Potency, µM, for the others: largest response in the series, negative = inhibition, usual class: inhibitors. 3.5% of 310,000 active;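 note: the enzyme is Sfp with the accession as filed and its product quenches rhodamine fluorescence; potency is the fitted concentration of half-maximal effect; 0% = enzyme reaction without inhibitor and -100% = no enzyme wells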
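Fluorescence-quenching assay: 15 nM Sfp-PPTase preincubated 15 min at room temperature with compound, then 5 uM rhodamine-CoA and 12.5 uM BHQ-2-labelled YbbR peptide added. Fluorescence (ex 525/em 598 nm) read at start and after 30 min; difference gives rate.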
JMJD2E inh – blocks human JMJD2E demethylase activity; 1.6% of 230,000 active; JMJD2E catalytic domain, FDH-coupled NADH fluorescence (FDH is formaldehyde dehydrogenase); Potency, µM (highest dose often 57.1 µM), for the others: top-dose activity change, negative = inhibition, actives largely listed as inhibitors; AID 2147; active = well fitted inhibition curve with a large enough effect, not every such curve was filed as active; inconclusive = small, poorly fitted or top-dose-only effect, or another doubt; inactive = no such curve, though single readings can be large or run the other way;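 note: potency is the fitted concentration of half-maximal effect; 0% = wells with enzyme and -100% = buffer wells without enzyme; nearly all actives have a fitted effect of over 50% in size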
Target sequence (B2RXH2 1-337 limits assumed): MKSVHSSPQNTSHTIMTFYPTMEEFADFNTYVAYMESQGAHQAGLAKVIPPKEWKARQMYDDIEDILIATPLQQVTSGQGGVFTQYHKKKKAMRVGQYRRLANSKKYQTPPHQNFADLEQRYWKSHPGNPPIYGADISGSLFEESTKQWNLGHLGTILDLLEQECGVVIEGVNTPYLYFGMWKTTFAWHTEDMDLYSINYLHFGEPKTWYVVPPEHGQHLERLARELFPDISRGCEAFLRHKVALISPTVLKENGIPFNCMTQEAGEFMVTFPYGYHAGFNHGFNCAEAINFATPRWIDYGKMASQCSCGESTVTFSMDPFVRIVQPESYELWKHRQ
Tau fibril FP – inhibitors of human tau fibril formation | P10636 | K18 P301L tau heparin fibrillization, Alexa594 FP, 6 h | Potency, µM (titrated, usually from 57.7 µM), for the others: at the highest dose activity, negative = inhibition, usual class: inhibitors | 0.39% of 280,000 active; note: potency is the fitted concentration of half-maximal effect; nearly all actives have a fitted effect of over 55% in size
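K18 P301L tau (15 uM unlabeled/0.24 uM Alexa 594-labeled, final) + compound + heparin 20 uM final; 100 mM NaOAc pH 7; 6 hr 37 C; ThT 30 uM final added, 1 hr RT; FP ex 555/em 632 nm.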
Tau fluor cs – counter-screen for tau fibril formation inhibitors | tau K18 P301L (four-repeat tau fragment) Alexa594 fluorescence, heparin fibrillization | 0.93% of 280,000 active | Potency, µM (highest dose often 57.7 µM), without a hit: top-dose activity change, negative = decrease; note: potency is the fitted concentration of half-maximal effect; nearly all actives have a fitted effect of over 55% in size
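Human K18 P301L tau (15 uM unlabeled plus 0.24 uM Alexa 594-labeled, final) in 100 mM sodium acetate pH 7 was mixed with compound and 20 uM heparin and incubated 6 hr at 37 C.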
Active calls of the source: *; ? = inconclusive; . = no result shown; ! = not confirmed by another sample; [ ] = another dose, or the depositor's remark. Hits are enriched below; roughly 5.3% of the tested compounds scored in any of these assays. Unless noted, calls come from the whole dose curve; as a rule, active = well fitted curve in the direction sought with a large enough effect; inconclusive = small, poorly fitted or top-dose-only effect, or another doubt; inactive = no such curve, though single readings can be large; an effect the other way counts as inactive or inconclusive. Unless noted, % is set by controls: 0 for no effect and ±100 for the full control effect.

SMILES | FBPA coupling cs | Tau ThT inhib | Sfp PPTase inh | JMJD2E inh | Tau fibril FP | Tau fluor cs
CC1(CC(=O)N/N=C/c2cc(Br)c(O)cc2O)OCCO1 | 0 | -11% | 19% | 25µM* | 1% | -1%
CN(C)c1ccc(-c2nc(-c3cccs3)c(-c3cccs3)[nH]2)cc1 | . | ? | . | . | -1% | 10µM*[quencher]
N/C(Cc1cccc2ccccc12)=N\OC(=O)c1cccs1 | -1 | ? | -1% | 2% | -8% | -18%
CCN(CC)c1ccc(S(=O)(=O)N2CCOCC2)cc1NC(=O)CN1CCN(Cc2ccccc2)CC1 | -3 | -11% | 79µM* | 28µM* | 6% | 1%
O=S(=O)(NCc1cccc(Br)c1)c1ccc(-c2cc(C(F)(F)F)on2)s1 | . | 20% | . | . | ? | 10%
CN1CCN(c2ccccc2NC(=O)c2cccc(OCc3ccccc3)c2)CC1 | 0 | -14% | ? | -4% | 7% | -26%
NC(=O)[C@@H]1CCCN1C(=O)C(Cc1cnc[nH]1)NC(=O)C1CCC(=O)N1 (some centres undefined) | 3 | . | 4% | . | . | .
O=C(O)CCC(=O)Nc1ccc(-n2ccc(C(F)(F)F)n2)cc1 | 1 | . | -19% | -6% | -6% | -7%
CCOc1ccc(N=C/C=C/c2ccccc2)c(O)c1 | -32* | 4.5µM* | 50µM* | 10µM* | ? | ?
CCOC(=O)c1c(S(=O)(=O)N2CCCC(C(=O)NCc3ccc(Cl)cc3)C2)c(C)n(C)c1C (centres undefined) | . | 4% | . | . | 6% | 0%
O=C(N/N=C/C=C/c1ccccc1)c1cccnc1 | -3 | -2% | 13% | -1% | -3% | -2%
CCOC(=O)c1sc(N2C(=O)C(O)=C(C(=O)c3ccco3)C2c2ccco2)nc1C (centres undefined) | -2 | . | -19% | . | . | .
CC[n+]1c(C)sc2c3ccsc3ccc21 | 2 | ? | 1.4µM* | -6% | -11% | -4%
Cc1c(N=C2C=C(Br)C(=O)C(Br)=C2)c(=O)n(-c2ccccc2)n1C | -5 | 16µM* | 40µM* | -16% | 25µM* | 16µM*[quencher]
O=C(NN=C1C2CC3CC1CC(Cl)(C3)C2)c1cccs1 | 1 | 8% | -6% | -7% | 0% | 4%
COC(=O)C[C@H]1c2ccccc2[C@H]2C(=C[C@@H](C)[C@H]3C(=O)N(O)C(=O)[C@H]32)N1C(=O)OC | 2 | -4%[11.5 µM] | 10% | -5%[11.4 µM] | 0%[11.6 µM] | -3%[11.6 µM]
NNC(=O)CSc1c(-c2ccccc2)c2cc(Cl)ccc2[nH]c1=O | -3 | . | 5% | . | . | .
COc1ccc2c(c1)nc(SCC(=O)c1ccc(Br)s1)n2C | -7 | ? | 56µM* | -5% | -7% | -23%
Cc1nc(N)sc1N=Nc1ccc(Br)cc1 | -2 | 4µM* | -14% | 0% | 8% | 16µM*[quencher]
O=C(Nc1ccc(Cl)c([N+](=O)[O-])c1)c1ccc(NCCCN2CCOCC2)c([N+](=O)[O-])c1 | 4 | 2.5µM* | -1% | -4% | -16% | -28%
Oc1ccccc1C(=S)N1CCN(C(=S)c2ccccc2O)CC1 | 7 | . | 28µM* | . | . | .
CCOc1ccc(NCC(=O)N/N=C/C=C/c2ccccc2)cc1 | -2 | 11µM* | 6% | -12% | 5% | ?
Cc1ccc(-c2nn(-c3ccccc3)cc2/C=C2\SC(=S)N(CC(=O)O)C2=O)cc1 | 8 | 18µM* | 50µM* | 8% | -4% | -12%
O=C(Nc1ccc(N2CCN(c3ccc(C(F)(F)F)cn3)CC2)nc1)c1cccs1 | 0 | ? | 11% | ? | -3% | ?
CC(=O)N1CCC2(CC1)CCN(c1ncccn1)CC2 | -1 | . | 26% | . | . | .
CCCCC1=CC2=CC(=O)C(C)(OC(=O)c3cnc4ccccc4n3)C(=O)C2=CO1 (centres undefined) | -1 | ? | 79µM*! | -2% | -5% | -5%
